Records with an inconclusive call do not appear. Calls of active or inactive are those of the source. The calls were made as follows: active = hit-call score of the fitted dose curve at least 0.9, where 1 is the maximum; inconclusive = response in the unintended direction; inactive = score below 0.9.

Read-out in this assay: sulfotransferase (SULT2A), SULT2A1 (gene 6822)
Nature of the assay: CLD_SULT2A_24hr: CellzDirect (CLD) Gene Expression Assay for sulfotransferase (SULT2A) at 24 hours (AID 2283694).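 As to AC50: potency for increased SULT2A1 mRNA level as induction over DMSO baseline.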 Here is the method: CLD_24hr is a cell-based, multiplexed-readout assay that uses hepatocyte, a human liver primary cell, with measurements taken at 24 hours after chemical dosing in a 96-well plate.CLD_SULT2A_24hr is one of 16 assay component(s) measured or calculated from the CLD_24hr assay. It is designed to make measurements of mRNA induction, a form of inducible reporter, as detected with chemiluminescence signals by Quantitative Nuclease Protection Assay (qNPA) technology.Data from the assay component CLD_SULT2A_24hr was analyzed at the endpoint, CLD_SULT2A_24hr, in the positive analysis fitting direction relative to DMSO as the negative control and baseline of activity. Using a type of inducible reporter, gain-of-signal activity can be used to understand changes in the reporter gene as they relate to the gene SULT2A1. Furthermore, this assay endpoint can be referred to as a primary readout. To generalize the intended target to other relatable targets, this assay endpoint is annotated to the transferase intended target family, where subfamily is sulfotransferase.
Human hepatocyte cultures were treated daily for two consecutive days with fresh dosing solutions containing appropriate concentrations of the 320 ToxCast chemicals (chemical identities were blinded to CellzDirect and other ToxCast collaborators), vehicle control (0.2% DMSO), and positive control inducers as summarized in Table 1. Due to the large number of treatment groups and chemicals examined, the ToxCast chemicals were divided into two groups (spanning two independent cultures of hepatocytes from separate donor preparations (Hu778: ToxCast plates 1 and 2; Hu776: ToxCast plates 3 and 4). Each preparation of human hepatocyte cultures was treated with respective vehicle control, medium only control, set of six positive controls/reference chemicals for the five hepatic receptor pathways, and a subset of eight of the ToxCast chemicals (indoxacarb, pyrithiobac-sodium, norflurazon, cyhalofop-butyl, methomyl, thiram, acetochlor, and propiconazole). These replicate data, coupled with internal replicates designed within the blinded ToxCast chemical library, provided additional data to evaluate interindividual differences between hepatocyte preparations and their potential impact on chemical profiles.Cell morphology and integrity were evaluated using phase-contrast microscopy as an indicator of hepatocyte cell health (Tyson & Green, 1987). Cultures for each treatment group (i.e., media, vehicle [0.2% DMSO], positive control inducers [multiple concentrations], and the ToxCast chemicals [multiple concentrations]) were observed and cell morphology was assessed relative to vehicle control cultures at each harvest time point (0, 6, 24, or 48 h). […] Images were evaluated at the conclusion of the study to assess changes in cell integrity and account for the effects of chemical exposure on uncharacteristic changes in concentration-dependent gene expression profiles. The results from these determinations of apparent cytotoxicity were annotated (yes/no) alongside the corresponding qNPA data for reference.At the conclusion of each treatment period, hepatocyte cultures (96-well) were washed with 1 volume of HBSS, lysed by addition of 25 ul ArrayPlate lysis buffer (HTG, Tucson, AZ), and 70 ul/well of Denaturation Oil, denatured by incubation at 95C for 10 min, and frozen at approximately -70C until analysis by nuclease protection assay (qNPA) (Roberts et al., 2007). For qNPA analysis, cell lysates were thawed at 50C for approximately 30 min, qNPA probes were added, and samples were incubated at 95C for 10 min to begin the detection process by denaturing the target RNA, dissociating the duplexes and secondary structure hybridization. At the conclusion of the hybridization period, S1 nuclease reagent was added to each sample to digest all nonprotected nucleotides at 50C for 60-90 min. […]
For orientation: AC50 means the concentration giving half of the maximal activity seen. Take `CC(C)(C)c1ccc(CSc2cnn(C(C)(C)C)c(=O)c2Cl)cc1`: the concentration at half-maximal activity (AC50) is 20 µM (active).
For `N#CC(CCc1ccc(Cl)cc1)(Cn1cncn1)c1ccccc1` (configuration not stated), the result was inactive.
`COC(=O)C(C)Oc1ccc(Oc2ccc(Cl)cc2Cl)cc1` (configuration not stated): the compound was classed as inactive.
As to `Cc1ccc(-c2c(Cl)nc(C#N)n2S(=O)(=O)N(C)C)cc1`, the outcome was inactive.
Still for that read-out and setting: the value for `CCOP(=S)(OCC)SCn1c(=O)oc2cc(Cl)ccc21` was “inactive”.
Still for that read-out and setting: to `CCOc1cc(Oc2ccc(C(F)(F)F)cc2Cl)ccc1[N+](=O)[O-]` belongs “inactive”.
Regarding `CCNc1nc(Cl)nc(NCC)n1`, the result was inactive.
On to `COC(=O)N(OC)c1ccccc1COc1ccn(-c2ccc(Cl)cc2)n1`, for which the compound was called inactive.
Still for that read-out and setting: the value for `CCOC(=O)C(Cl)Cc1cc(-n2nc(C)n(C(F)F)c2=O)c(F)cc1Cl` (configuration not stated) was “inactive”.
`CCCN(CCC)c1c([N+](=O)[O-])cc(S(N)(=O)=O)cc1[N+](=O)[O-]`: the AC50 is 20 µM (active).
For the compound `CCCCC(CC)COC(=O)c1ccccc1C(=O)OCC(CC)CCCC` (configuration not stated), the outcome was inactive.
Regarding `C=CC1(C)OC(=O)N(c2cc(Cl)cc(Cl)c2)C1=O` (configuration not stated), the compound was called inactive.
Regarding `CCNc1nc(Cl)nc(NC(C)C)n1`, the call was inactive.
Take `COc1ccc(C(c2ccc(OC)cc2)C(Cl)(Cl)Cl)cc1`: the call was inactive.
On the same count and under the same terms, the value for `CNC(=S)S` was “inactive”; that for `CC1COC(Cn2cncn2)(c2ccc(Oc3ccc(Cl)cc3)cc2Cl)O1` (configuration not stated) was “inactive”; that for `CCCCOC(=O)c1ccccc1C(=O)OCCCC` was “inactive”.
`O=C(O)COc1nc(Cl)c(Cl)cc1Cl`: the result was inactive.
With `O=C(O)c1nc(Cl)ccc1Cl`, the outcome was inactive.
As to `COc1nc(C)nc(NC(=O)NS(=O)(=O)c2ccccc2CCC(F)(F)F)n1`, the outcome was inactive.
Regarding `COC(=O)c1ccccc1C(=O)OC`, the outcome was inactive.
As to `COC(=O)C=C(C)OP(=O)(OC)OC`, the compound was called inactive.
On the same count and under the same terms, to `C=CCC1=C(C)[C@@H](OC(=O)[C@@H]2[C@@H](C=C(C)C)C2(C)C)CC1=O` belongs “inactive”; to `CO/C=C(/C(=O)OC)c1ccccc1Oc1cc(Oc2ccccc2C#N)ncn1`, “inactive”; to `OC(c1ccc(Cl)cc1)(c1cncnc1)c1ccccc1Cl` (configuration not stated), “inactive”.
For `N#Cc1cc(Br)c(O)c(Br)c1`, the call was inactive.
On the same count and under the same terms, the value for `CCCC1COC(Cn2cncn2)(c2ccc(Cl)cc2Cl)O1` (configuration not stated) was “inactive”; that for `CCON=C(CC)C1=C(O)CC(c2c(C)cc(C)cc2C)CC1=O` (configuration not stated) was “inactive”.
For `C#CCOS(=O)OC1CCCCC1Oc1ccc(C(C)(C)C)cc1` (configuration not stated), the compound was classed as inactive.
With `N#Cc1nn(-c2c(Cl)cc(C(F)(F)F)cc2Cl)c(N)c1S(=O)C(F)(F)F` (configuration not stated), the AC50 is 2.43 µM (active).
As for `CCCCNC(=O)OCC#CI`, the outcome was inactive.
For `COc1nc(C)nc(NC(=O)NS(=O)(=O)c2ccccc2Cl)n1`, the compound was called inactive.
In the case of `COc1cnc(OC)n2nc(NS(=O)(=O)c3c(OCC(F)F)cccc3C(F)(F)F)nc12`, the compound was called inactive.
Take `CCOC(=O)CC(SP(=S)(OC)OC)C(=O)OCC` (configuration not stated): the result was inactive.
With `COP(=S)(OC)Oc1nc(Cl)c(Cl)cc1Cl`, the compound was classed as inactive.
Take `CCc1nn(C)c(C(=O)NCc2ccc(C(C)(C)C)cc2)c1Cl`: the AC50 was 3.71 µM (active).
As for `CC(C)Oc1cc(-n2nc(C(C)(C)C)oc2=O)c(Cl)cc1Cl`, the compound was classed as inactive.

Values taken from PubChem BioAssay (EPA / NIEHS).
